HT1080 IDH1KD tx: kills HT-1080 cells with IDH1 knockdown; HT-1080 IDH1 knockdown viability, ATP luminescence, 48 h; Potency, µM (titrated, usually from 46.1 µM), inactives show top-dose activity, negative = toxicity, most hits filed as cytotoxic; 360,000 tested, 2% active; AID 686971;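 also: 0% = DMSO wells and -100% = cell-free medium wells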
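Viability of IDH1-knockdown HT-1080 fibrosarcoma cells was assessed by CellTiter-Glo after 48 h at 37 °C with titrated compound; concentration-effect curves were classified by fit quality and response size.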
DT40 TDP1 no CPT: qHTS for Inhibitors of human tyrosyl-DNA phosphodiesterase 1 (TDP1): qHTS in cells in absence of CPT | DT40 Tdp1-/- hTDP1 cells, no CPT, ATP luminescence, 48 h | Potency, µM (doses to about 46.2 µM), inactives show at the top dose activity change, negative = growth inhibition, usual class: inhibitors | 420,000 tested, 15% active | AID 686978, 2013; also: nearly all actives have a fitted effect of over 55% in size
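Growth kinetics read by CellTiter-Glo luminescence after ≥48 hr at 37 °C. Cells: DT40 Tdp1-/- stably carrying human TDP1, 400 per well, compound exposure in the absence of CPT (DMSO vehicle).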
KB-3-1 tox: KB-3-1 parental cell cytotoxicity. 400,000 tested, 1.4% active. Potency, µM (top dose mostly 46.1 µM), hits mostly cytotoxic. KB-3-1 viability, CellTiter-Glo ATP luminescence, 72 h. AID 1347075; also: nearly all actives have a fitted effect of over 60% in size
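Cytotoxicity in the drug-sensitive parental line KB-3-1 was scored as loss of CellTiter-Glo luminescence following 72 h incubation with compound. Values come from curve fitting of normalized concentration-response data.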
HT1080-NT tox: kills 2HG-producing HT-1080-NT fibrosarcoma cells. AID 686970. HT-1080-NT fibrosarcoma viability, CellTiter-Glo ATP luminescence, 48 h. Potency, µM (titrated, usually from 46.1 µM), for inactives: at the top dose activity, negative = less viability, actives largely listed as cytotoxic. 360,000 tested, 1.6% active;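 also: NT is the 2HG producing partner of a matched IDH1 knockdown line; 0% = DMSO-treated cells and -100% = media-only wells without cells; nearly all actives have a fitted effect of over 55% in size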
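Viability of the 2HG-overproducing fibrosarcoma line after 48 hours of compound exposure at 37 degrees C was determined by luminescence with CellTiter-Glo, and concentration-effect curves were then fitted and categorized.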
DT40 TDP1 CPT: growth inhibition of DT40 Tdp1-/-;hTDP1 cells with camptothecin (screen for TDP1 inhibitors). chicken DT40 Tdp1-/-;hTDP1 cells + 20 nM CPT, ATP luminescence, 48 h. Potency, µM (doses to about 46.2 µM), for the others: top-dose activity change, negative = growth inhibition, most hits filed as inhibitors. 420,000 tested, 12% active. AID 686979; also: nearly all actives have a fitted effect of over 55% in size
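Chicken DT40 Tdp1-/- cells complemented with human TDP1, 400 cells/well, exposed to compounds plus 20 nM camptothecin for at least 48 h at 37 C; viability read as ATP content by CellTiter-Glo luminescence.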
KB-V1 MDR tox: kills drug-selected multidrug resistant KB-V1 cells | KB-V1 MDR cells viability, CellTiter-Glo, 72 h | Potency, µM (doses to about 46.1 µM), hits mostly cytotoxic | 400,000 tested, 3.4% active; also: nearly all actives have a fitted effect of over 60% in size
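Potencies derive from concentration-effect curves fitted to normalized luminescence (CellTiter-Glo) of KB-V1 cells treated for 72 h at 37 degrees C in phenol-red-free DMEM containing 10% FBS.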
Starred values were filed as active, the others as inactive; i = inactive; ? = inconclusive; / = not tested or not shown. The list is not random: actives were taken first. Their share in the collection is about 19%. Calls follow the shape of the dose curve; as a rule, active = well fitted curve in the direction sought with a large enough effect; inconclusive = small, poorly fitted or top-dose-only effect, or another doubt; inactive = no such curve, though single readings can be large; an effect the other way counts as inactive or inconclusive. Unless noted, % is scaled to controls: 0 for no effect and ±100 for the full control effect; potency is read from the fitted curve at half-maximal effect.

SMILES	HT1080 IDH1KD tx	DT40 TDP1 no CPT	KB-3-1 tox	HT1080-NT tox	DT40 TDP1 CPT	KB-V1 MDR tox
COc1ccc(Cc2c(-c3ccc(OC)c(OC)c3)nc3ccc(C)cn23)c(C)c1	?	16µM*	i	-29%	?	i
Cc1ccc(C(C)CCN2CCOc3ccc(CN4CCOCC4)cc3C2)o1 (configuration not stated)	/	-16%	/	/	0%	/
Cc1ccc(/C=C(\C#N)c2nn(-c3ccccc3)c(N)c2C#N)cc1	-10%	15µM*	i	-6%	?	21µM*
Cc1ccccc1Nc1ncnc(N)n1	-7%	-2%	i	1%	2%	i
CCNc1nc(NC(N)=S)nc(NC(C)(C)C)n1	-16%	-21%	i	-24%	13%	?
COC(=O)COc1ccc2c(-c3ccc(OC)cc3)cc(=O)oc2c1	12%	-2%	i	16%	0.41µM*	i
CN(Cc1ccccc1)CC(O)COc1ccc(CNCCOc2cccnc2)cc1 (configuration not stated)	-18%	-12%	i	?	-11%	i
c1nc(N2CCC3(CC2)OCCO3)c2c3c(sc2n1)CCCC3	-23%	?	i	-24%	?	i
COc1cc(NC(=O)COc2cc(O)c3c(c2)OC(C)(C)CC3=O)cc(OC)c1	-12%	13µM*	i	-10%	16µM*	?
Cn1c(CCN2CCN(c3ccccn3)CC2)nc2cc(NS(=O)(=O)c3ccccc3)ccc21	-28%	13µM*	i	-1%	?	i
COc1cc(-c2cnc3c(NC=O)cc(-c4cccc(C(F)(F)F)c4)cn23)cc(OC)c1OC	?	5.2µM*	?	?	5.8µM*	23µM*
Cc1c(NC(=O)c2ccc3ncccc3c2)c(=O)n(-c2ccccc2)n1C	-4%	-1%	i	1%	5%	i
CCOC(=O)c1c(-c2ccc(C)cc2)csc1NC(=O)c1nc(SCC)ncc1Cl	/	-15%	i	/	-4%	?
O=C(N=Nc1c(O)[nH]c2ccc(Br)cc12)c1ccccc1-n1cccc1	2.2µM*	2.6µM*	5.2µM*	2.8µM*	4.6µM*	3.3µM*
N#CC1=C(N)OC2=C(C(=O)CCC2)C1c1ccccc1 (configuration not stated)	3%	0%	i	-5%	-10%	i
CN(CC(=O)Nc1ccccc1C(F)(F)F)C(=O)C1CCN(S(=O)(=O)c2ccc3c(c2)OCCO3)CC1	0%	?	i	4%	?	i
O=C(Nc1ccc(F)cc1)C1CCC(CNc2c(N3CCCCC3)c(=O)c2=O)CC1 (configuration not stated)	3%	-9%	i	5%	-20%	i
CCOc1cc(N2CCOCC2)c(OCC)cc1NC(=O)COC(=O)c1cc2ccccc2cc1O	7%	?	i	8%	?	?
CC(C)C[C@H]1CNC(=S)N1C[C@H]1CCCN1C[C@H](CC(C)C)N1C[C@H](Cc2ccc(O)cc2)N(CC2CCCCC2)C1=S	21µM*	13µM*	?	18µM*	10µM*	16µM*
O=C(NCc1ccccc1Cl)c1ccc2c(c1)SC1=NS(=O)(=O)CCN12	0%	?	?	28%	?	i
Cc1cc(NS(=O)(=O)c2ccc(N)cc2)no1	/	-12%	i	/	-13%	i
O=C1CSC(=Nc2cccc([N+](=O)[O-])c2)N1	-2%	-17%	i	-7%	-4%	i
Cc1nn(-c2nc(-c3ccc(F)cc3)cc(C(F)(F)F)n2)c(C)c1Br	/	18µM*	i	/	?	i
CCCOc1ccc(C(=O)Nc2nonc2-c2ccc(OCC)cc2)cc1	/	-23%	/	/	-3%	/
Fc1ccc(-n2cc(-c3ccccc3)c3c(NN4CCOCC4)ncnc32)cc1	5%	23µM*	?	11%	?	7.3µM*
Cc1ccc(C)c(NC(=O)CSc2nc3nccnc3c(=O)n2CCc2c[nH]c3ccccc23)c1	/	12µM*	/	/	12µM*	/

Source: PubChem BioAssay
